# Experimental data published in the supplement of paper PMC8728848.
# Many of the other results were omitted from the sample, so the strongest signals are more common in it than they were.
# Legend:
# Assay in all cases: glycan array binding signal (z-score within array); higher = stronger binding
# Conditions in all cases: glycan notation: IUPAC condensed, linker removed
# [1] = molecular target: Fuc(a1-2)Gal(b1-3)GalNAc(b1-4)[Neu5Ac(a2-3)]Gal(b1-4)Glc
# Outline: (§1)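 Glycan array binding is given as a within-array Z-score, which can be read as non-binding when negative. The arrays, 3228 of them, came from the Consortium for Functional Glycomics database and were retained only where the protein sequence was available. Z-scores were averaged across arrays of the same protein sequence at different concentrations or buffers and across linkers.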
# Fuc(a1-2)Gal(b1-4)GlcNAc = molecular target: Fuc(a1-2)Gal(b1-4)GlcNAc
# Outline: as §1
# [2] = molecular target: Fuc(a1-2)Gal(b1-4)GlcNAc(b1-2)Man(a1-3)[Fuc(a1-2)Gal(b1-4)GlcNAc(b1-2)Man(a1-6)]Man(b1-4)GlcNAc(b1-4)[Fuc(a1-6)]GlcNAc
# Outline: as §1
# [3] = molecular target: Fuc(a1-2)[Gal(a1-3)]Gal(b1-3)GlcNAc
# Outline: as §1
# [4] = molecular target: Fuc(a1-2)[Gal(a1-3)]Gal(b1-3)GlcNAc(b1-6)GalNAc
# Outline: as §1
# [5] = molecular target: Fuc(a1-2)[GalNAc(a1-3)]Gal(b1-4)GlcNAc(b1-2)Man
# Outline: as §1
# [6] = molecular target: Fuc(a1-2)[GalNAc(a1-3)]Gal(b1-4)GlcNAc(b1-2)Man(a1-3)[Fuc(a1-2)[GalNAc(a1-3)]Gal(b1-4)GlcNAc(b1-2)Man(a1-6)]Man(b1-4)GlcNAc(b1-4)[Fuc(a1-6)]GlcNAc
# Outline: as §1
# [7] = molecular target: Fuc(a1-3)[Gal(b1-4)]GlcNAc(b1-6)[Gal(b1-3)GlcNAc(b1-3)]Gal(b1-4)Glc
# Outline: as §1
# [8] = molecular target: Gal(a1-3)Gal(b1-4)GlcNAc(b1-6)GalNAc
# Outline: as §1
# Gal(b1-3)Gal(b1-4)GlcNAc = molecular target: Gal(b1-3)Gal(b1-4)GlcNAc
# Outline: as §1
# [9] = molecular target: Gal(b1-3)GalNAc(b1-4)[Neu5Ac(a2-3)]Gal(b1-4)Glc
# Outline: as §1
# Gal(b1-4)Glc = molecular target: Gal(b1-4)Glc
# Outline: as §1
# [10] = molecular target: Gal(b1-4)GlcNAc(a1-6)Gal(b1-4)GlcNAc
# Outline: as §1
# [11] = molecular target: Gal(b1-4)GlcNAc(b1-2)Man(a1-3)[Gal(b1-4)GlcNAc(b1-2)Man(a1-6)][Gal(b1-4)GlcNAc(b1-4)]Man(b1-4)GlcNAc(b1-4)[Fuc(a1-6)]GlcNAc
# Outline: as §1
# [12] = molecular target: Gal(b1-4)GlcNAc(b1-2)Man(a1-6)[GlcNAc(b1-2)Man(a1-3)]Man(b1-4)GlcNAc(b1-4)GlcNAc
# Outline: as §1
# [13] = molecular target: Gal(b1-4)GlcNAc(b1-3)Gal(b1-4)GlcNAc(b1-2)Man(a1-3)[Gal(b1-4)GlcNAc(b1-3)Gal(b1-4)GlcNAc(b1-2)Man(a1-6)]Man(b1-4)GlcNAc(b1-4)GlcNAc
# Outline: as §1
# [14] = molecular target: Gal(b1-4)GlcNAc(b1-3)Gal(b1-4)GlcNAc(b1-2)[Gal(b1-4)GlcNAc(b1-3)Gal(b1-4)GlcNAc(b1-6)]Man(a1-6)[Gal(b1-4)GlcNAc(b1-3)Gal(b1-4)GlcNAc(b1-2)Man(a1-3)]Man(b1-4)GlcNAc(b1-4)[Fuc(a1-6)]GlcNAc
# Outline: as §1
# [15] = molecular target: Gal(b1-4)GlcNAc(b1-3)Gal(b1-4)GlcNAc(b1-3)Gal(b1-4)GlcNAc(b1-3)Gal(b1-4)GlcNAc(b1-2)Man(a1-3)[Gal(b1-4)GlcNAc(b1-3)Gal(b1-4)GlcNAc(b1-3)Gal(b1-4)GlcNAc(b1-3)Gal(b1-4)GlcNAc(b1-2)Man(a1-6)]Man(b1-4)GlcNAc(b1-4)GlcNAc
# Outline: as §1
# [16] = molecular target: Gal(b1-4)GlcNAc(b1-3)Gal(b1-4)GlcNAc(b1-3)Gal(b1-4)GlcNAc(b1-3)Gal(b1-4)GlcNAc(b1-2)Man(a1-3)[Gal(b1-4)GlcNAc(b1-3)Gal(b1-4)GlcNAc(b1-3)Gal(b1-4)GlcNAc(b1-3)Gal(b1-4)GlcNAc(b1-2)Man(a1-6)]Man(b1-4)GlcNAc(b1-4)[Fuc(a1-6)]GlcNAc
# Outline: as §1
# [17] = molecular target: Gal(b1-4)GlcNAc(b1-3)Gal(b1-4)GlcNAc(b1-3)Gal(b1-4)GlcNAc(b1-3)Gal(b1-4)GlcNAc(b1-3)Gal(b1-4)GlcNAc(b1-2)Man(a1-3)[Gal(b1-4)GlcNAc(b1-3)Gal(b1-4)GlcNAc(b1-3)Gal(b1-4)GlcNAc(b1-3)Gal(b1-4)GlcNAc(b1-3)Gal(b1-4)GlcNAc(b1-2)Man(a1-6)]Man(b1-4)GlcNAc(b1-4)[Fuc(a1-6)]GlcNAc
# Outline: as §1
# Gal3S(b1-4)Glc = molecular target: Gal3S(b1-4)Glc
# Outline: as §1
# [18] = molecular target: Glc(a1-4)Glc(a1-4)Glc(a1-4)Glc
# Outline: as §1
# [19] = molecular target: GlcNAc(b1-2)[GlcNAc(b1-6)]Man(a1-6)[GlcNAc(b1-2)Man(a1-3)]Man(b1-4)GlcNAc(b1-4)[Fuc(a1-6)]GlcNAc
# Outline: as §1
# [20] = molecular target: GlcNAc(b1-3)Gal(b1-4)GlcNAc(b1-2)[GlcNAc(b1-3)Gal(b1-4)GlcNAc(b1-6)]Man(a1-6)[GlcNAc(b1-3)Gal(b1-4)GlcNAc(b1-2)Man(a1-3)]Man(b1-4)GlcNAc(b1-4)GlcNAc
# Outline: as §1
# [21] = molecular target: GlcNAc(b1-3)Gal(b1-4)GlcNAc(b1-3)Gal(b1-4)GlcNAc(b1-2)Man(a1-3)[GlcNAc(b1-3)Gal(b1-4)GlcNAc(b1-3)Gal(b1-4)GlcNAc(b1-2)Man(a1-6)]Man(b1-4)GlcNAc(b1-4)GlcNAc
# Outline: as §1
# [22] = molecular target: GlcNAc(b1-3)Gal(b1-4)GlcNAc(b1-3)Gal(b1-4)GlcNAc(b1-2)[GlcNAc(b1-3)Gal(b1-4)GlcNAc(b1-3)Gal(b1-4)GlcNAc(b1-6)]Man(a1-6)[GlcNAc(b1-3)Gal(b1-4)GlcNAc(b1-3)Gal(b1-4)GlcNAc(b1-2)Man(a1-3)]Man(b1-4)GlcNAc(b1-4)[Fuc(a1-6)]GlcNAc
# Outline: as §1
# [23] = molecular target: GlcNAc(b1-3)Gal(b1-4)GlcNAc(b1-3)Gal(b1-4)GlcNAc(b1-3)Gal(b1-4)GlcNAc(b1-2)Man(a1-3)[GlcNAc(b1-3)Gal(b1-4)GlcNAc(b1-3)Gal(b1-4)GlcNAc(b1-3)Gal(b1-4)GlcNAc(b1-2)Man(a1-6)]Man(b1-4)GlcNAc(b1-4)[Fuc(a1-6)]GlcNAc
# Outline: as §1
# [24] = molecular target: GlcNAc(b1-3)Gal(b1-4)GlcNAc(b1-3)Gal(b1-4)GlcNAc(b1-3)Gal(b1-4)GlcNAc(b1-2)[GlcNAc(b1-3)Gal(b1-4)GlcNAc(b1-3)Gal(b1-4)GlcNAc(b1-3)Gal(b1-4)GlcNAc(b1-6)]Man(a1-6)[GlcNAc(b1-3)Gal(b1-4)GlcNAc(b1-3)Gal(b1-4)GlcNAc(b1-3)Gal(b1-4)GlcNAc(b1-2)Man(a1-3)]Man(b1-4)GlcNAc(b1-4)[Fuc(a1-6)]GlcNAc
# Outline: as §1
# GlcNAc(b1-3)GalNAc = molecular target: GlcNAc(b1-3)GalNAc
# Outline: as §1
# [25] = molecular target: GlcNAc(b1-3)[GlcNAc(b1-4)][GlcNAc(b1-6)]GlcNAc
# Outline: as §1
# [26] = molecular target: Man(a1-2)Man(a1-3)[Man(a1-2)Man(a1-6)]Man(a1-6)[Man(a1-2)Man(a1-2)Man(a1-3)]Man
# Outline: as §1
# [27] = molecular target: Neu5Ac(a2-3)Gal(b1-3)[Fuc(a1-4)]GlcNAc
# Outline: as §1
# [28] = molecular target: Neu5Ac(a2-3)Gal(b1-4)GlcNAc(b1-2)Man(a1-3)[Neu5Ac(a2-3)Gal(b1-4)GlcNAc(b1-2)Man(a1-6)]Man(b1-4)GlcNAc(b1-4)GlcNAc
# Outline: as §1
# [29] = molecular target: Neu5Ac(a2-3)Gal(b1-4)GlcNAc(b1-2)[Neu5Ac(a2-3)Gal(b1-4)GlcNAc(b1-6)]Man(a1-6)[Neu5Ac(a2-3)Gal(b1-4)GlcNAc(b1-2)Man(a1-3)][GlcNAc(b1-4)]Man(b1-4)GlcNAc(b1-4)GlcNAc
# Outline: as §1
# [30] = molecular target: Neu5Ac(a2-3)Gal(b1-4)[Fuc(a1-3)]GlcNAc(b1-3)Gal(b1-4)[Fuc(a1-3)]GlcNAc(b1-3)Gal(b1-4)[Fuc(a1-3)]GlcNAc
# Outline: as §1
# [31] = molecular target: Neu5Ac(a2-3)Gal(b1-4)[Fuc(a1-3)]GlcNAc(b1-6)[Gal(b1-3)]GalNAc
# Outline: as §1
# [32] = molecular target: Neu5Ac(a2-6)Gal(b1-4)GlcNAc(b1-2)[Neu5Ac(a2-6)Gal(b1-4)GlcNAc(b1-4)]Man(a1-3)[GlcNAc(b1-4)][Neu5Ac(a2-6)Gal(b1-4)GlcNAc(b1-4)Man(a1-6)]Man(b1-4)GlcNAc(b1-4)GlcNAc
# Outline: as §1
# [33] = molecular target: Neu5Ac(a2-6)Gal(b1-4)GlcNAc(b1-3)Gal(b1-4)GlcNAc(b1-3)Gal(b1-4)GlcNAc(b1-2)Man(a1-3)[Neu5Ac(a2-6)Gal(b1-4)GlcNAc(b1-3)Gal(b1-4)GlcNAc(b1-3)Gal(b1-4)GlcNAc(b1-2)Man(a1-6)]GalNAc
# Outline: as §1
# [34] = molecular target: Neu5Ac(a2-6)GalNAc(b1-4)GlcNAc6S
# Outline: as §1
# [35] = molecular target: Neu5Gc(a2-3)Gal(b1-4)[Fuc(a1-3)]GlcNAc
# Outline: as §1
binder,measurement,setting,value
Pwp6 (Candida glabrata) (protein) MGSSHHHHHHSSGLVPRGSHMASANLPKLTNICQIPDNVKKTSGFKGEIRRIGLFPPGGDYTYLLKFPSTGSTASDTISLTTKPQLSTSGWFPSLFGHTYFIKADLLVYMVAYFVPTETGEYTFKLVNSDDAAVMYVGNPSAFPCGSIDTWPEPRKEDINVCDKISASTKLYMEKGLAYPVRLVWYNGGGDGQFNAQFIDPSGTTHTDWNGYVWQYDACTDCDYK,glycan array binding signal (z-score),[1],-0.318
same,glycan array binding signal (z-score),Fuc(a1-2)Gal(b1-4)GlcNAc,-0.848
same,glycan array binding signal (z-score),[2],0.09
same,glycan array binding signal (z-score),[3],-0.701
same,glycan array binding signal (z-score),[4],-0.097
same,glycan array binding signal (z-score),[5],-0.201
same,glycan array binding signal (z-score),[6],0.167
same,glycan array binding signal (z-score),[7],-0.265
same,glycan array binding signal (z-score),[8],0.221
same,glycan array binding signal (z-score),Gal(b1-3)Gal(b1-4)GlcNAc,-0.617
same,glycan array binding signal (z-score),[9],-0.134
same,glycan array binding signal (z-score),Gal(b1-4)Glc,-0.681
same,glycan array binding signal (z-score),[10],-0.631
same,glycan array binding signal (z-score),[11],-0.334
same,glycan array binding signal (z-score),[12],0.606
same,glycan array binding signal (z-score),[13],2.96
same,glycan array binding signal (z-score),[14],0.465
same,glycan array binding signal (z-score),[15],5.06
same,glycan array binding signal (z-score),[16],3.31
same,glycan array binding signal (z-score),[17],1.2
same,glycan array binding signal (z-score),Gal3S(b1-4)Glc,-0.252
same,glycan array binding signal (z-score),[18],-0.556
same,glycan array binding signal (z-score),[19],0.023
same,glycan array binding signal (z-score),[20],2.94
same,glycan array binding signal (z-score),[21],3.63
same,glycan array binding signal (z-score),[22],3.3
same,glycan array binding signal (z-score),[23],3.79
same,glycan array binding signal (z-score),[24],3.71
same,glycan array binding signal (z-score),GlcNAc(b1-3)GalNAc,-0.863
same,glycan array binding signal (z-score),[25],-0.466
same,glycan array binding signal (z-score),[26],-0.603
same,glycan array binding signal (z-score),[27],-0.364
same,glycan array binding signal (z-score),[28],4.2
same,glycan array binding signal (z-score),[29],1.89
same,glycan array binding signal (z-score),[30],-0.179
same,glycan array binding signal (z-score),[31],-0.222
same,glycan array binding signal (z-score),[32],-0.266
same,glycan array binding signal (z-score),[33],8.45
same,glycan array binding signal (z-score),[34],0.14
same,glycan array binding signal (z-score),[35],-0.654
